# Data: PubChem BioAssay AID743421 (Vanderbilt Specialized Chemistry Center, 2014)
# Target: Metabotropic glutamate receptor 6 (Homo sapiens) (UniProt O15303)
# Assay: off-target activity check on mGlu6 receptor – cell-based, GIRK thallium flux, agonist curve fold shift, selectivity assay for mGlu8/mGlu7 PAM project, profiling panel (AID 743421)
# Details: mGlu6/GIRK cells, thallium flux (Fluo Zn); agonist CRC fold shift; at 10 µM; stronger effect = higher value
# Metabotropic glutamate receptor 6 (Homo sapiens), sequence (O15303 whole entry, looked up): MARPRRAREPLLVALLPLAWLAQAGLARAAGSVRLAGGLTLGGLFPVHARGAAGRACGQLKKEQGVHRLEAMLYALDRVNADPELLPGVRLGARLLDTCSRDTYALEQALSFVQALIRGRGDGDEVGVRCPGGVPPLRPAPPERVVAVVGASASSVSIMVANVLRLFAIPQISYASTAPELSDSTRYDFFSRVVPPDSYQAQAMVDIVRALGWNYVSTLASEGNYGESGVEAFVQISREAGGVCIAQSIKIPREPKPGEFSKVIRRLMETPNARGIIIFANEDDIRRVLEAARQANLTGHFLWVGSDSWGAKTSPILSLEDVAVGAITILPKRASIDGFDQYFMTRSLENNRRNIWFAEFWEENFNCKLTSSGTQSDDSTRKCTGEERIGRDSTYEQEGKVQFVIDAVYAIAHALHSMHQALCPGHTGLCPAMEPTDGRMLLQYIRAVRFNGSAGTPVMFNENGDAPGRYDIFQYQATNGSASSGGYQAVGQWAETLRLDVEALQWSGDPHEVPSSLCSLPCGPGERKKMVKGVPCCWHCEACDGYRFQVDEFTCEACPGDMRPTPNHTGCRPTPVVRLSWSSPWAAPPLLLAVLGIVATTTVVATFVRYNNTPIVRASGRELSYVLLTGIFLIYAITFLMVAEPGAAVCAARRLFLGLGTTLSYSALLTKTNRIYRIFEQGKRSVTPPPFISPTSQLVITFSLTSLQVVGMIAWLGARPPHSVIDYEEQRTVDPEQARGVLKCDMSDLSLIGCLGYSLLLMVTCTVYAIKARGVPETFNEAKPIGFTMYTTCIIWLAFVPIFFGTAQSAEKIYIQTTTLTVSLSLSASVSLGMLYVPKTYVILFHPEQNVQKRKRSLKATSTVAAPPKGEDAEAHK
smiles,measurement,value
COC(=O)c1ccc(-n2c(C)cc(C(=O)CSc3ccc(NC(C)=O)cc3)c2C)cc1,fold shift,2.59
